Assay outcomes (PubChem)
Hits are enriched below; roughly 3.4% of the tested compounds scored in any of these assays.
IMPase inh: cell-permeable inhibitors of inositol monophosphatase (IMPase) | P97697 | CHO-M1 cells, IP1 accumulation, HTRF TR-FRET ratio | inhibition (IP1 accumulation), % at 46.1 µM | 120,000 tested, under 10 active; active means well fitted curve in the direction sought with a large enough effect in the signal ratio, not every such curve was filed as active; inconclusive means small, poorly fitted or top-dose-only effect, or a change in a side signal; inactive means no such curve, though single readings can be large or run the other way; the % refers to the signal ratio;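 further: cells stimulated with carbachol in lithium chloride buffer; higher means more IMPase inhibition seen as more IP1 and lower FRET ratio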
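The IP-One HTRF competitive assay in carbachol-stimulated CHO-M1 cells quantifies cellular IP1. Compounds spanned up to 46 uM final, and activity is expressed as AC50 from concentration-response fits of the ratio and donor data.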
HTT ATP protect: cytoprotection in Huntington HTT-Q103 PC12 cell model; PC12 HTT-Q103 induced, cytoprotection, ATP luminescence, 40 h; Potency, µM (highest dose often 56.4 µM), actives largely listed as activators; 230,000 compounds, 0.14% hits; further: nearly all actives have a fitted effect of over 45% in size
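Rat PC12, Q103 Htt exon1-GFP fusion, ecdysone promoter; tebufenozide inducer 100 nM final; compound titration; qHTS, 1500 cells/well; ATPlite luminescent read.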
HttQ103 aggreg: inhibitors of mutant huntingtin aggregate formation in PC12 cells. PC12 HttQ103-GFP aggregates, Acumen cytometry, 40 h. Potency, µM (top dose mostly 46.1 µM), hits mostly inhibitors. 220,000 compounds, 1.1% hits. AID 1688; further: nearly all actives have a fitted effect of over 60% in size
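Huntingtin Q103 exon 1–GFP aggregates in induced PC12 cells (100 nM tebufenozide) were quantified by cytometry from lysates, with compounds dosed in titration.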
NPSR antag: neuropeptide S receptor (human) antagonism, cAMP. 220,000 compounds, 1% hits. AID 1461. Potency, µM (top dose mostly 38.3 µM), hits mostly inhibitors. CHO-NPSR cells, cAMP TR-FRET, antagonist mode. Q6W5P4; further: nearly all actives have a fitted effect of over 50% in size
Target sequence (Q6W5P4 whole entry, looked up): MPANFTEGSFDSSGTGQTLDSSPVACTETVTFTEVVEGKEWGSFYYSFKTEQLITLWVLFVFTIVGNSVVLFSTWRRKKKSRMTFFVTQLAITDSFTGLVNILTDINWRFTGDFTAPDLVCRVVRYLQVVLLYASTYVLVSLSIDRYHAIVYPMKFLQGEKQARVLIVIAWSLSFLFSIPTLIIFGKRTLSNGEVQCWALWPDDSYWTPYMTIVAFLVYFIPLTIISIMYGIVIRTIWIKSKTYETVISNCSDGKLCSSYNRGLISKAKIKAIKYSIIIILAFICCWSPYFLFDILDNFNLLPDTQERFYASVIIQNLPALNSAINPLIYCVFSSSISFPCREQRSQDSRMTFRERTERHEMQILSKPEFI
IMPase Li cell: membrane-permeable IMPase blocker, potentiated with lithium. CHO-M1 cells, IP1 TR-FRET (IP-One), carbachol + lithium. AID 1457. 210,000 compounds, 0.35% hits. Potency, µM (highest dose often 59.4 µM), most hits filed as inhibitors;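 further: IP1 builds up when IMPase is blocked and the TR-FRET signal falls; nearly all actives have a fitted effect of over 50% in size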
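CHO-M1, 2000 cells/well, 16–30 h culture; cpd + low Li+, 30 min 37C; lysis with d2-IP1/Eu-anti-IP1 Ab, 10 min RT; TR-FRET 665/620 ratio and 620 channel; AC50 via Hill.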
PNC assembly inh: perinucleolar compartment assembly inhibition; PC3M PTB-GFP, PNC prevalence imaging, 16 h; active compounds read low; AID 2417; 140,000 compounds, 3.1% hits; activity change (PNC), negative = inhibition, % at 10 µM;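 active means readout at or below -70, meaning at least 70% loss of cells showing the perinucleolar compartment, a nuclear body marking cancer cells; inconclusive means readout between -30 and a set limit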
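PC3M cells stably expressing PTB-GFP, 750–1000 cells/well, treated 16 h at 37 °C with compound (23 nl of library stock), in duplicate. After paraformaldehyde fixation and Hoechst stain, imaged at 20x; PNC prevalence scored by image analysis.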
Of the large screens only hits and unclear results are named; the others gave an inactive call. Unless noted, the call rests on the fitted dose curve; in most records, active means well fitted curve in the direction sought with a large enough effect; inconclusive means small, poorly fitted or top-dose-only effect, or another doubt; inactive means no such curve, though single readings can be large; an effect the other way counts as inactive or inconclusive.

CC(C)CNS(=O)(=O)c1ccc2c(c1)OCCO2	none
COC(=O)c1cc(OC)c(OC)cc1NC(=O)Nc1ccc(OC)cc1OC	IMPase inh inconclusive
CCN(CC)S(=O)(=O)c1cccc(C(=O)NC(C(=O)NC2=NCCS2)C(C)C)c1 (stereo not drawn)	PNC assembly inh -116
CCOC(=O)c1sc(NC(=O)c2cccnc2)c(C#N)c1C	none
COc1ccc2cccc(N3CCN(CCNC(=O)c4ccc(F)cc4)CC3)c2c1	none (no result: HttQ103 aggreg, NPSR antag, PNC assembly inh)
Cc1cc(C)n2nc(SCc3nnc(SCc4ccccc4Cl)s3)nc2n1	PNC assembly inh inconclusive
CC(C)C12CC[C@@]3(CC[C@H]4[C@@](C)(CCC[C@]4(C)C(=O)O)[C@@H]3C1)[C@@H](CN)C2	none (no result: IMPase inh, HttQ103 aggreg, NPSR antag, PNC assembly inh)
Cc1noc(NC(=O)Nc2ccccc2F)c1C#N	none (no result: IMPase inh, HttQ103 aggreg, NPSR antag, PNC assembly inh)
CCC(CC)C(=O)Nc1cccc(C(=O)NCc2ccco2)c1	PNC assembly inh -115
COc1ccc2c(c1)c(CC(=O)O)c(C)n2Cc1ccc(F)cc1	IMPase inh inconclusive, NPSR antag inconclusive (no result: HttQ103 aggreg, PNC assembly inh)
CCOC(=O)N1CCN(C(=O)c2ccc(Oc3ccc([N+](=O)[O-])cc3)cc2)CC1	none (no result: IMPase inh, HTT ATP protect, PNC assembly inh)
COc1ccc(C2CC(C(F)(F)F)n3nc(C(=O)NCc4c(C)nn(C)c4C)c(Cl)c3N2)cc1 (stereo not drawn)	HttQ103 aggreg 8.9µM
COc1ccc(-n2c(=O)c(C)nc3cnc(Nc4ccccc4)nc32)cc1	none (no result: IMPase inh, HttQ103 aggreg, NPSR antag, PNC assembly inh)
CC1=C(C(=O)Nc2ccccc2F)C(c2ccsc2)C2=C(CC(C)(C)CC2=O)N1 (stereo not drawn)	none (no result: IMPase inh)
CCOC(=O)CSc1nc2c([nH]c3ccccc32)c(=O)n1C	none
CCc1ccc2[nH]c(=O)c(CN(Cc3ccc(F)cc3)C(c3nnnn3CCN3CCOCC3)C(C)C)cc2c1 (stereo not drawn)	PNC assembly inh -81
CC1Cc2ccccc2N1CC(=O)NC(=O)NCc1ccco1 (stereo not drawn)	PNC assembly inh -122
O=C1CC(c2ccc3c(c2)OCO3)c2cc(O)ccc2O1 (stereo not drawn)	none (no result: IMPase inh, HttQ103 aggreg, NPSR antag, PNC assembly inh)
Cc1ccc2c(CC(=O)NCCc3ccc(S(N)(=O)=O)cc3)coc2c1	none (no result: IMPase inh, IMPase Li cell, PNC assembly inh)
O=C(Nc1nncs1)c1ccc(S(=O)(=O)c2ccccc2)cc1	PNC assembly inh -116.6
CC/C=C\C/C=C\C/C=C\C/C=C\C=C\C(O)CCCC(=O)O (stereo not drawn)	none (no result: IMPase inh, HttQ103 aggreg, NPSR antag, PNC assembly inh)
CC(/C=N/n1c(-c2cccnc2)n[nH]c1=S)=C\c1ccccc1	HttQ103 aggreg inconclusive, NPSR antag inconclusive
COc1ccc(C(=O)NNC(=S)NC(=O)c2cc(-c3ccccc3)nc3ccccc23)cc1	IMPase inh inconclusive, HTT ATP protect inconclusive, HttQ103 aggreg 28µM
C[C@@H]1CN(CCCn2c3ccccc3c3ccccc32)C[C@H](C)N1	HttQ103 aggreg inconclusive (no result: PNC assembly inh)
COCCCn1c(SCC(=O)Nc2ccc(C(=O)OC)cc2)nc2ccccc2c1=O	NPSR antag inconclusive, PNC assembly inh -117
CCOc1ccc(/C=C/[N+](=O)[O-])c2ccccc12	NPSR antag 10µM
COc1ccccc1CNc1cc(-c2ccccc2Cl)ncn1	none (no result: IMPase inh, HttQ103 aggreg, NPSR antag, PNC assembly inh)
O=C(Nc1cccnc1)Nc1ccccc1Cl	HTT ATP protect 0.79µM (no result: HttQ103 aggreg)
Cc1ccccc1OCC(O)Cn1nnc2ccccc21 (stereo not drawn)	PNC assembly inh -100
CN(C)CCCNc1cc(O)c2c(c1O)C(=O)c1ccccc1C2=O	none (no result: IMPase inh, HttQ103 aggreg, NPSR antag, PNC assembly inh)
c1csc(-c2csc3ncnc(NCCCN4CCOCC4)c23)c1	HttQ103 aggreg 7.94µM, PNC assembly inh inconclusive
Cc1cc(C)nc(NN=C(c2ccccc2)c2ccccc2)n1	HttQ103 aggreg 18µM (no result: IMPase inh)
O=C(Nc1cccnc1)C12CC3CC(CC(C3)C1)C2	none (no result: IMPase inh, PNC assembly inh)
COc1ccccc1-n1cc(CN2CCN(CC=C(C)C)C(CCO)C2)cn1 (stereo not drawn)	none (no result: IMPase inh, IMPase Li cell, PNC assembly inh)
CC(C)(C)C(=O)NC1CCN(S(C)(=O)=O)CC1	PNC assembly inh -100
Cc1cc(N2C(=O)C(O)=C(C(=O)c3cccs3)C2c2ccccc2)no1 (stereo not drawn)	IMPase inh inconclusive, NPSR antag inconclusive, IMPase Li cell 14µM
